Laboratory results as given in PubChem BioAssay AID2006 (Sanford-Burnham Center for Chemical Genomics, 2009).
About 1,000 (0.34%) of roughly 290,000 compounds were called active. Rule as the data show it: active = inhibition above about 50% (passing the limit was not always enough); inconclusive = no clear call, values can overlap the other calls. This excerpt belongs to a sample that is enriched for actives.

Molecular target: SUMO-conjugating enzyme UBC9 (Homo sapiens) (UniProt P63279)
Test: blockers of SAE1/SAE2–UBC9 SUMO transfer – biochemical, HTRF, uHTS, primary screen (AID 2006)
Details: HTRF SUMOylation assay, SAE1/SAE2 + UBC9, in vitro, at 35 µM, stronger effect = higher value

Chain of SUMO-conjugating enzyme UBC9 (Homo sapiens) (P63279 whole entry, looked up): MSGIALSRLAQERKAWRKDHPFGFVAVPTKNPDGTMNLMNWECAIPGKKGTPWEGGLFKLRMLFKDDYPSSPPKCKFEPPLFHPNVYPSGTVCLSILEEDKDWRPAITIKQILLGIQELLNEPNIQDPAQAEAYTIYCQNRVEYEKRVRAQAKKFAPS

| SMILES | inhibition | inhibition (average of repeat tests) [%] |
| --- | --- | --- |
| Cc1ccc(N=C2NC(=O)/C(=C/C=C/c3ccco3)S2)cc1C | 54.8% (active) |  |
| Cc1cc(C)c(S(=O)(=O)c2ccc(F)cc2C)c(=O)[nH]1 | 14.5% (inactive) |  |
| CCOCc1nnc(NC(=O)CCS(=O)(=O)Cc2ccccc2)s1 | 0.9% (inactive) |  |
| O=C(Nc1ccc(S(=O)(=O)Nc2nccs2)cc1)c1cc(-c2ccncc2)nc2ccccc12 | 50% (active) |  |
| CC(=O)Nc1ccc(-c2cn3cccnc3n2)cc1 | 55.4% (active) | 53.3 |
| CC(C)=CCCC(C)CN1CCC(n2nccc2NC(=O)c2ccccc2)CC1 (configuration not stated) | 7% (inactive) |  |
| O=C(Nc1ccccc1N1CCCC1)c1ccc2ccccc2c1 | 1.5% (inactive) |  |
| CC(=O)Nc1ccc(S(=O)(=O)Nc2cc(C)cn(Cc3ccc(C)cc3)c2=O)cc1 | 14.3% (inactive) |  |
| CC(C)c1nnc(NC(=O)CCC(=O)N2CCN(c3cccc(Cl)c3)CC2)s1 | 1.4% (inactive) |  |
| Cc1nc2c(c(=O)n1Cc1ccco1)c1nc3ccccc3nc1n2Cc1ccccc1 | 31.7% (inactive) |  |
| CCCC(=O)Nc1cccc(-c2cn3ccsc3n2)c1 | -25.1% (inactive) |  |
| O=C(CN1CCN(c2ccc(O)cc2)CC1)Nc1cc(S(=O)(=O)N2CCOCC2)ccc1Cl | 25.4% (inactive) |  |
| CCOc1ccc(N(CC(=O)NCCc2ccc(F)cc2)S(=O)(=O)c2ccccc2)cc1 | -1.5% (inactive) |  |
| Cc1c(Cc2ccccc2)c(=O)oc2cc(OCC(N)=O)ccc12 | 3.3% (inactive) |  |
| Cc1cc(C(F)F)nn1CC(=O)NC1CCCCCC1 | 2.2% (inactive) |  |
| CN(C(=O)COC(=O)c1nc(Cl)ccc1Cl)C1CCS(=O)(=O)C1 (configuration not stated) | -3.6% (inactive) |  |
| COC(=O)COc1ccc2c(c1C)O/C(=C\c1ccco1)C2=O | 16.9% (inactive) |  |
| Cn1c(-c2ccco2)nc2cc3ccccc3cc21 | 44.7% (inactive) |  |
| Cc1ccc(NC(=O)C2CCCN2S(=O)(=O)c2cccc3cccnc23)c(C)c1 (configuration not stated) | 4.8% (inactive) |  |
| CC(C)NS(=O)(=O)c1ccc(OCC(=O)NC2CCCCCC2)cc1 | 2.1% (inactive) |  |
| Cc1ccc(NS(=O)(=O)c2ccc3c(c2)n(C)c(=O)c(=O)n3C)c(C)c1 | 9% (inactive) |  |
| CC(NC(=O)Nc1cccc([N+](=O)[O-])c1)c1ccc2c(c1)OCO2 (configuration not stated) | 3% (inactive) |  |
| Cc1ccc(NC(=O)CN2CCc3ccccc3C2)cc1C | -5.2% (inactive) |  |

| SMILES | inhibition | inhibition (average of repeat tests) [%] |
| --- | --- | --- |
| COc1ccc(-c2nn(-c3ccccc3)cc2/C=C2/SC(=S)N(CCCC(=O)O)C2=O)c(C)c1 | 44.1% (inactive) |  |
| Nc1ccc2nc3c(=O)[nH]c(=S)[nH]c3nc2c1 | 93.4% (active) |  |
| COCCOC(=O)C1=C(C)Nc2nc(C)nn2C1c1ccccc1 (configuration not stated) | -5% (inactive) |  |
| Cc1c(-c2cccc(Cl)c2)nc2ccccc2c1C(=O)OCC(=O)N(C)C1CCS(=O)(=O)C1 (configuration not stated) | 0.4% (inactive) |  |
| CC1CCCCC1NC(=O)CO/N=C/c1ccc(OC(F)F)cc1 (configuration not stated) | -15.8% (inactive) |  |
| CCN(CC)CCCNC(=S)N(CCO)Cc1cc2cc3c(cc2[nH]c1=O)OCO3 | 18.4% (inactive) |  |
| Cc1ccc(CNC(=O)Cc2cn(C)c3ccccc23)cc1 | -1.9% (inactive) |  |
| O=C1CN(C(=O)c2cc(F)cc(F)c2)c2ccccc2N1 | 6.7% (inactive) |  |
| CCc1ccc(C(=O)NC(=S)Nc2ccccc2N2CCOCC2)cc1 | -0.7% (inactive) |  |
| CN(C(=O)COC(=O)c1cc(-c2ccco2)nc2ccccc12)C1CCS(=O)(=O)C1 (configuration not stated) | 51.3% (active) |  |
| O=C(Cc1c(Cl)cccc1Cl)NC1CC1 | 11% (inactive) |  |
| CN(C)S(=O)(=O)c1cccc(-c2nn(-c3ccccc3)cc2/C=C2\SC(=S)N(CC(=O)O)C2=O)c1 | 37.3% (inactive) |  |
| O=C(/C=C/c1ccc(Cl)cc1)NCCCn1ccnc1 | 12.9% (inactive) |  |
| O=C(NCCCn1ccnc1)C1CCCN(S(=O)(=O)c2cc(Cl)ccc2Cl)C1 (configuration not stated) | -5.4% (inactive) |  |
| CSc1nnc(SCc2nc3sc(C(=O)O)c(C)c3c(=O)[nH]2)s1 | 50.2% (active) | 70.2 |
| Cc1ccc2nc(-c3ccncc3)cc(C(=O)Nc3ccncc3)c2c1 | -4.4% (inactive) |  |
| O=C(Nc1ccccc1Cl)Nn1cnnc1 | 10.4% (inactive) |  |
| COc1ccc(Cc2n[nH]c(=S)n2NC(=O)Nc2ccc(C)cc2)cc1 | 68.1% (active) | 49.6 |
| CC1CCCCN1C(=O)CCS(=O)(=O)Cc1ccccc1 (configuration not stated) | 18.6% (inactive) |  |
| CCOC(=O)c1ccc[n+](CC(=O)Nc2ccccc2OC(F)F)c1 | -3.9% (inactive) |  |
| COCCNC(=O)Nc1ccc2nc(-c3ccco3)c(-c3ccco3)nc2c1 | 95.3% (active) | 62.6 |
| CCc1c(C)nc(N)n2c(SCC(=O)NC3CCCCC3)nnc12 | -11.4% (inactive) |  |
| O=C(CNC(=O)c1ccc(F)cc1)c1ccccc1 | -1.3% (inactive) |  |

| SMILES | inhibition | inhibition (average of repeat tests) [%] |
| --- | --- | --- |
| COc1ccc(OC)c(NC(=O)Cc2cccs2)c1 | 8% (inactive) |  |
| Cc1cc(C)nc(N/N=C/c2c(CO)cnc(C)c2O)n1 | -3.1% (inactive) |  |
| CC(=O)N1CCN(CC(=O)Nc2ccc(C)c(F)c2)CC1 | 6% (inactive) |  |
| COc1ccc(CCNC(=O)CCCCCNC(=O)N2CCn3c2nc2ccccc23)cc1OC | 15.4% (inactive) |  |
| Cc1c(Cl)cccc1NC(=O)CCC(=O)N/N=C/c1ccco1 | -5.3% (inactive) |  |
| O=C(Nc1ccccc1Cl)/C(Cl)=C(\Cl)S(=O)c1ccccc1 (configuration not stated) | 57% (active) |  |
| O=C(NCc1ccccn1)c1ccc2nc(-c3ccco3)c(-c3ccco3)nc2c1 | 74.1% (active) |  |
| Cc1nn(Cc2ccccc2)c(C)c1NS(=O)(=O)c1ccccc1 | 3.7% (inactive) |  |
| CN1CCN(c2ccc(S(=O)(=O)Nc3ccccc3)cc2[N+](=O)[O-])CC1 | 21.3% (inactive) |  |
| CC(C)CN(CC(C)C)C(=O)CN1c2cccc3cccc(c23)S1(=O)=O | 14.7% (inactive) |  |
| CC(C)(C)c1ccc(NC(=O)NCc2ccco2)cc1 | -11.5% (inactive) |  |
| C/C(=C/c1ccccc1)C(=O)N1CCN(c2ccccc2)CC1 | 16.7% (inactive) |  |
| CCC(C)(C)NC(=O)C(c1ccc(OC)cc1)N(C(=O)CCC(=O)Nc1cc(C)on1)c1ccc(OC)cc1OC (configuration not stated) | 6% (inactive) |  |
| CCN1CC=C2C(C#N)=C(N)C(C#N)(C#N)[C@H](c3ccoc3)[C@H]2C1 | 67.7% (active) |  |
| COc1ccc(C2NC(=O)N(C)C(C)=C2[N+](=O)[O-])cc1 (configuration not stated) | -5.6% (inactive) |  |
| Cc1ccc2nc(-c3ccncc3)cc(C(=O)Nc3ccc4c(c3)OCCO4)c2c1 | 23.4% (inactive) |  |
| COc1ccccc1NC(=O)CSc1nc2sc3c(c2c(=O)n1-c1ccccc1)CCN(C)C3 | -8.5% (inactive) |  |
| O=C(NCc1ccccc1Cl)C1CCCN1S(=O)(=O)c1ccc(F)cc1 (configuration not stated) | 9.8% (inactive) |  |
| O=C(N/N=C/c1cc(Cl)cc([N+](=O)[O-])c1O)C(O)(c1ccccc1)c1ccccc1 | -22% (inactive) |  |
| COc1ccc2oc(=O)c(C(=O)NCc3ccccn3)cc2c1 | 31.2% (inactive) |  |
| CCOC(=O)CN(C(=O)COc1nc(C)cc(C)c1C#N)c1ccc(Cl)cc1 | 16.2% (inactive) |  |
| CC(CC(=O)N1CCN(S(=O)(=O)c2ccccc2)CC1)n1cncn1 (configuration not stated) | 14.6% (inactive) |  |
| COc1cccc(-n2c(=S)sc3c(=O)n(-c4ccccc4C)c(SCC(=O)O)nc32)c1 | 6.2% (inactive) |  |

| SMILES | inhibition | inhibition (average of repeat tests) [%] |
| --- | --- | --- |
| COC(=O)c1ccc(CNC(=O)c2ccc3oc(C(C)C)nc3c2)cc1 | 9.1% (inactive) |  |
| CCc1ccc(-c2nc(SCC(=O)NC3CCCC3)n[nH]2)cc1 | -14.4% (inactive) |  |
| O=C(Nc1ccc(N2CCCC2=O)cc1)c1cncc(Br)c1 | -7.3% (inactive) |  |
| c1coc(-c2nc3nc4ccccc4n3nc2-c2ccco2)c1 | 90.5% (active) |  |
| Cc1ccc(C)c(NC(=O)NNC(=O)c2ccc3ccccc3c2O)c1 | 4.2% (inactive) |  |
| O=[N+]([O-])c1c(NCCO)cc(Sc2nc3ccccc3s2)c2nonc12 | 90.1% (active) |  |
| Cc1cccc(OCC(O)Cn2c(N3CCCCC3)nc3c2c(=O)[nH]c(=O)n3C)c1 (configuration not stated) | 20.6% (inactive) |  |
| Cc1ccc(Nc2nc(Cl)c(C=O)s2)cc1 | 16.9% (inactive) |  |
| O=[N+]([O-])c1cc(S(=O)(=O)Nc2cccc(Cl)c2)ccc1N=Nc1c(O)[nH]c2ccccc12 | 67.7% (active) |  |
| O=S(=O)(c1ccc(Br)c2ccccc12)N1CCOCC1 | 2.6% (inactive) |  |
| CCc1nnc(NC(=O)/C=C/c2ccc(C)o2)s1 | 7.9% (inactive) |  |
| COc1ccc(NC(=O)CNC(=O)Cn2ccc3ccccc3c2=O)c(OC)c1 | 7.3% (inactive) |  |
| O=C(Nc1ccc(S(=O)(=O)Nc2nccs2)cc1)c1cc(=O)[nH]c2ccccc12 | 30.5% (inactive) |  |
| CCOC(=O)c1c(-c2ccccc2)oc2cc(Br)c(O)cc12 | 6.4% (inactive) |  |
| O=C1Nc2cc(C(=O)N3CCC(N4CCCCC4)CC3)ccc2S/C1=C\c1ccccc1 | 10.8% (inactive) |  |
| Cc1ccccc1N1CCN(C2CCCN(C(=O)c3cn4c(C)cccc4n3)C2)CC1 (configuration not stated) | -1.6% (inactive) |  |
| COc1ccc(CN2CCNC(=O)C2CC(=O)NCc2cn[nH]c2-c2ccccc2)c(F)c1 (configuration not stated) | -2.8% (inactive) |  |
| COc1ccc(NC(=O)CC(NC(C)c2ccccc2)C(=O)O)cc1 (configuration not stated) | 6.5% (inactive) |  |
| CC(O)c1ccc(OCCN(C)c2ccccn2)cc1 (configuration not stated) | 20.8% (inactive) |  |
| Oc1ccccc1C1=NN(c2ccccc2)C(c2ccccc2)C1 (configuration not stated) | 11% (inactive) |  |
| O=C1/C(=C/c2coc3ccc(O)cc3c2=O)SC(=S)N1c1ccccc1 | 57% (active) | 34.2 |
| Cc1sc2ncn(CC(=O)NCCN(C)C)c(=O)c2c1S(=O)(=O)N1CCC(C)CC1 | -5.2% (inactive) |  |
| Cc1ccc(C2Nc3cccc4cccc(c34)N2)cc1 | 8.5% (inactive) |  |
